From the antibiotic and cytotoxicity screens of Wong et al. (2023)
Hit rate of the full screen: of about 39,000 compounds, about 3,300 (8.5%) were called active. This is one part of a sample in which actives are shown more often than they occur.

Test system: HepG2
Assay: cytotoxicity call (relative viability < 0.9)
Conditions: 10 µM

Row | Structure (SMILES) | cytotoxicity call
1 | CC(C)CC#Cc1cnc2c(c1)C(=O)N([C@@H](C)CO)C[C@@H](C)[C@@H](CN(C)C(=O)CN1CCOCC1)O2 | inactive
2 | Cc1ccc(S(=O)(=O)Nc2ccc3c(c2)C(=O)N([C@@H](C)CO)C[C@H](C)[C@H](CN(C)C(=O)NC2CCCCC2)OCCCC[C@@H](C)O3)cc1 | inactive
3 | CC(C)NC(=O)N(C)C[C@H]1Oc2ccc(NC(=O)CCCN(C)C)cc2C(=O)N([C@H](C)CO)C[C@H]1C | inactive
4 | C[C@@H]1CN([C@H](C)CO)C(=O)c2cc(NS(=O)(=O)c3ccc(Cl)cc3)ccc2O[C@@H](C)CCCCO[C@@H]1CN(C)S(=O)(=O)c1ccccc1 | inactive
5 | COc1ccc(CN(C)C[C@@H]2OCCCC[C@H](C)Oc3ccc(NC(=O)Nc4cccc5ccccc45)cc3C(=O)N([C@@H](C)CO)C[C@@H]2C)cc1 | inactive
6 | COc1ccc(NC(=O)N(C)C[C@@H]2OCCCC[C@@H](C)Oc3ccc(NC(=O)Nc4ccc(C(F)(F)F)cc4)cc3C(=O)N([C@H](C)CO)C[C@@H]2C)cc1 | inactive
7 | C[C@H](CO)N1C[C@H](C)[C@H](CN(C)C(=O)Nc2ccccc2)Oc2ccc(NC(=O)Nc3ccc(C(F)(F)F)cc3)cc2CC1=O | active
8 | C[C@@H]1CCCCO[C@H](CN(C)S(=O)(=O)c2ccccc2)[C@H](C)CN([C@@H](C)CO)C(=O)c2cc(NC(=O)Nc3ccccc3)ccc2O1 | inactive
9 | C[C@@H]1CN([C@@H](C)CO)C(=O)c2c(c3ccccc3n2C)-c2ccccc2CO[C@@H]1CN(C)C(=O)N[C@H](C)c1ccccc1 | inactive
10 | Cc1ccc(S(=O)(=O)Nc2ccc3c(c2)C(=O)N([C@H](C)CO)C[C@H](C)[C@@H](CN(C)C(=O)Nc2ccccc2)OCCCC[C@H](C)O3)cc1 | inactive
11 | Cc1noc(C)c1S(=O)(=O)Nc1ccc2c(c1)C(=O)N([C@@H](C)CO)C[C@H](C)[C@H](CN(C)Cc1ccc(-c3ccccc3)cc1)O2 | inactive
12 | C[C@H](CO)N1C[C@H](C)[C@H](CN(C)Cc2ccc3c(c2)OCO3)Oc2ccc(NC(=O)Nc3cccc4ccccc34)cc2CC1=O | inactive
13 | O=C1c2ccccc2[C@@]2(Cc3ccccc3N(CC(F)(F)F)C2=O)[C@H](c2ccc(CO)cc2)N1Cc1ccccc1 | inactive
14 | CC=Cc1ccc(OC)cc1 | active
15 | C[C@H]1CN([C@@H](C)CO)C(=O)Cc2cc(NS(=O)(=O)c3ccc(Cl)cc3)ccc2O[C@H]1CN(C)Cc1ccc(C(F)(F)F)cc1 | active
16 | COc1ccc([Si](C)(C)[C@H]2[C@H](CCO)O[C@@]3(C(=O)N(Cc4ccc(N5C(=O)COc6ccccc65)cc4)c4ccccc43)[C@@H]2C)cc1 | active
17 | C[C@@H]1CN([C@H](C)CO)C(=O)CCCn2cc(nn2)CO[C@H]1CN(C)C(=O)Nc1ccc(C(C)(C)C)cc1 | inactive
18 | C[C@@H]1CN([C@H](C)CO)C(=O)c2cccc(NC(=O)Nc3cccc4ccccc34)c2O[C@@H]1CN(C)S(=O)(=O)c1cccs1 | active
19 | O=C(C[C@@H]1CC[C@@H]2[C@H](COC[C@@H](O)CN2S(=O)(=O)c2ccccc2F)O1)NCc1ccccc1F | inactive
20 | Cc1ccc(S(=O)(=O)N(C)C[C@H]2OCCCC[C@@H](C)Oc3ccc(NC(=O)Nc4ccc(C(F)(F)F)cc4)cc3C(=O)N([C@H](C)CO)C[C@@H]2C)cc1 | inactive
21 | C[C@@H]1CCCCO[C@@H](CN(C)S(=O)(=O)c2cccs2)[C@@H](C)CN([C@H](C)CO)C(=O)c2cc(NS(=O)(=O)c3cn(C)cn3)ccc2O1 | inactive
22 | COc1ccc(S(=O)(=O)N(C)C[C@@H]2Oc3cc(C#CC4CC4)ccc3S(=O)(=O)N([C@H](C)CO)C[C@@H]2C)cc1 | inactive

Row | Structure (SMILES) | cytotoxicity call
23 | O=C(CN1CCOCC1)NCC[C@H]1CC[C@H](NS(=O)(=O)c2ccc(Cl)cc2)[C@H](CO)O1 | inactive
24 | C[C@H](CO)N1C[C@H](C)[C@H](CN(C)S(=O)(=O)c2ccc(C#N)cc2)Oc2ncc(C#Cc3ccc(F)cc3)cc2C1=O | inactive
25 | CCc1nc2ccc(C(=O)N3CCN(C(=O)c4ccco4)CC3)cn2c1N(C)C(=O)COc1ccccc1 | inactive
26 | C[C@H]1CN([C@@H](C)CO)C(=O)Cc2cc(NS(=O)(=O)c3ccc(F)cc3)ccc2O[C@H]1CN(C)Cc1ccc(Oc2ccccc2)cc1 | active
27 | C[C@@H]1CN([C@H](C)CO)C(=O)c2cc(NC(=O)Cc3ccccc3)ccc2O[C@@H](C)CCCCO[C@H]1CN(C)Cc1ccc(Cl)c(Cl)c1 | active
28 | C[C@@H]1CN([C@H](C)CO)C(=O)c2cccc(NS(=O)(=O)c3ccccc3)c2O[C@@H]1CN(C)S(=O)(=O)c1ccccc1 | inactive
29 | C[C@H](CO)N1C[C@H](C)[C@H](CN(C)Cc2ccncc2)Oc2ccc(NS(=O)(=O)c3cn(C)cn3)cc2CC1=O | inactive
30 | COCC(=O)Nc1ccc2c(c1)OC[C@H](C)N(C(=O)Cc1ccccn1)C[C@H](C)[C@@H](OC)CN(C)C2=O | inactive
31 | Cc1noc(C)c1NC(=O)Nc1ccc2c(c1)CC(=O)N([C@@H](C)CO)C[C@H](C)[C@H](CN(C)C(=O)Nc1cccc3ccccc13)O2 | inactive
32 | c1cnc2nccn2c1 | inactive
33 | Cc1ccc(S(=O)(=O)Nc2ccc3c(c2)CC(=O)N([C@@H](C)CO)C[C@H](C)[C@@H](CN(C)Cc2ccncc2)O3)cc1 | inactive
34 | C[C@@H]1CN([C@H](C)CO)C(=O)c2cc(NC(=O)c3ccccc3)ccc2O[C@@H](C)CCCCO[C@@H]1CN(C)CC1CCCCC1 | inactive
35 | COc1ccc(CN(C)C[C@H]2OCCCC[C@@H](C)Oc3ccc(NC(=O)Nc4ccc(OC)cc4)cc3C(=O)N([C@@H](C)CO)C[C@H]2C)cc1 | active
36 | CC(C)NC(=O)Nc1ccc2c(c1)C(=O)N([C@H](C)CO)C[C@@H](C)[C@H](CN(C)Cc1ccc(C(=O)O)cc1)O2 | inactive
37 | C[C@H](CO)N1C[C@H](C)[C@@H](CN(C)Cc2ccc(Oc3ccccc3)cc2)Oc2c(NC(=O)C3CC3)cccc2C1=O | inactive
38 | COc1cc2c(cc1OC)C1C(=O)c3c(O)cc4c(c3OC1CO2)C=CC(C)(C)O4 (stereo not drawn) [alpha-TOXICAROL (dl) ] | active
39 | Cc1ccc(S(=O)(=O)N(C)C[C@H]2Oc3ccc(NC(=O)CCN4CCOCC4)cc3C(=O)N([C@@H](C)CO)C[C@H]2C)cc1 | inactive
40 | Cc1ccc(S(=O)(=O)N(C)C[C@H]2Oc3ccc(NS(C)(=O)=O)cc3CC(=O)N([C@H](C)CO)C[C@@H]2C)cc1 | inactive
41 | C[C@@H]1CN([C@@H](C)CO)C(=O)Cc2cc(NC(=O)CCC(F)(F)F)ccc2O[C@H]1CN(C)Cc1ccc(C(F)(F)F)cc1 | inactive
42 | C[C@@H]1CCCCO[C@H](CN(C)C(=O)Nc2ccccc2)[C@@H](C)CN([C@H](C)CO)C(=O)c2cc(NC(=O)CCC(F)(F)F)ccc2O1 | inactive
43 | C[C@@H]1CN([C@H](C)CO)C(=O)c2cc(NC(=O)Nc3ccccc3)ccc2O[C@@H](C)CCCCO[C@@H]1CN(C)Cc1ccc(C(=O)O)cc1 | inactive
44 | CNC(=O)c1cnc2n1CCN(Cc1nccn1C)C2 | inactive

Row | Structure (SMILES) | cytotoxicity call
45 | C[C@H]1CCCCO[C@H](CN(C)S(=O)(=O)c2cccs2)[C@@H](C)CN([C@@H](C)CO)C(=O)c2cc(NC(=O)Nc3ccccc3)ccc2O1 | inactive
46 | C[C@H](CO)N1C[C@H](C)[C@@H](CN(C)C(=O)Nc2ccc(N3CCCCC3)cc2)OCc2cnnn2CCCC1=O | inactive
47 | O=C(NC1=C(c2ccc(OC(F)(F)F)cc2)C(=O)c2ccccc2C1=O)c1ccc(Br)cc1 | inactive
48 | C[C@@H]1CN([C@@H](C)CO)C(=O)c2cc(NC(=O)C3CC3)ccc2O[C@H]1CN(C)Cc1ccc(-c2ccccc2)cc1 | inactive
49 | C[C@@H]1CN([C@@H](C)CO)C(=O)Cc2cc(NS(=O)(=O)c3ccccc3)ccc2O[C@@H]1CN(C)S(=O)(=O)c1ccc(F)cc1 | inactive
50 | O=C(C[C@@H]1CC[C@H]2[C@@H](COC[C@@H](O)CN2C(=O)Nc2ccc(Cl)c(Cl)c2)O1)NCc1ccncc1 | inactive
51 | NNc1ccc2[nH]c(=O)[nH]c2c1 | inactive
52 | C[C@@H]1CCCCO[C@H](CN(C)S(=O)(=O)c2ccc(Cl)cc2)[C@H](C)CN([C@@H](C)CO)C(=O)c2cc(NC(=O)NC3CCCCC3)ccc2O1 | inactive
53 | C[C@H](CO)N1C[C@H](C)[C@@H](CN(C)Cc2ccc3c(c2)OCO3)Oc2ccc(NS(=O)(=O)c3ccccc3)cc2CC1=O | inactive
54 | C[C@@H]1CN([C@H](C)CO)C(=O)c2cccc(NC(=O)Nc3ccc(C(F)(F)F)cc3)c2O[C@H]1CN(C)Cc1ccc(C(F)(F)F)cc1 | active
55 | CC(C)NC(=O)Nc1ccc2c(c1)C(=O)N([C@@H](C)CO)C[C@@H](C)[C@@H](CN(C)Cc1ccc(-c3ccccc3)cc1)O2 | active
56 | O=C1C(=O)N(C[C@@H](O)COc2cccc3ccccc23)C(=O)C(=O)N1C[C@@H](O)COc1cccc2ccccc12 | inactive
57 | Cc1cncc2cccc(S(=O)(=O)N3CC[C@H](N(C/C=C/c4ccc(Br)cc4)C/C=C/c4ccc(Br)cc4)C3)c12 | inactive
58 | C[C@H]1CN([C@@H](C)CO)C(=O)c2cc(C#CCc3ccccc3)cnc2O[C@@H]1CN(C)C(=O)C1CCOCC1 | inactive
59 | O=C(OCc1ccccc1)c1ccccc1 | active
60 | Cc1ccc(S(=O)(=O)Nc2ccc3c(c2)C(=O)N([C@H](C)CO)C[C@@H](C)[C@H](CN(C)Cc2ccc(C(F)(F)F)cc2)OCCCC[C@H](C)O3)cc1 | active
61 | C[C@@H]1CN([C@@H](C)CO)S(=O)(=O)c2ccc(C#C[C@@H](C)O)cc2O[C@H]1CN(C)C(=O)Nc1ccccc1 | inactive
62 | C[C@@H]1CCCCO[C@H](CN(C)Cc2ccc(C(F)(F)F)cc2)[C@@H](C)CN([C@@H](C)CO)C(=O)c2cc(NC(=O)CCC(F)(F)F)ccc2O1 | inactive
63 | C[C@@H]1CN([C@@H](C)CO)C(=O)c2cc(NS(=O)(=O)c3ccc(Cl)cc3)ccc2O[C@@H]1CN(C)Cc1ccc(Oc2ccccc2)cc1 | active
64 | C[C@H](CO)N1C[C@H](C)[C@@H](CN(C)C(=O)Nc2ccccc2C(F)(F)F)OCc2cn(nn2)CCCC1=O | inactive
65 | C[C@@H]1CCCCO[C@@H](CN(C)CC2CCCCC2)[C@H](C)CN([C@@H](C)CO)C(=O)c2cc(NC(=O)c3ccccc3)ccc2O1 | inactive
